Shown are actives, neighbours in structure and some others; about 17% of the full set was active somewhere.
HepG2 viability – kills HepG2 cells in TGF-b inhibitor counter-screen | HepG2 CAGA-GFP viability, ATP luminescence, 18 h | Potency, µM (doses to about 46.1 µM), without a hit: at the highest dose activity change, negative = cytotoxicity, hits mostly cytotoxic | actives 0.76% (n = 410,000) | AID 588856
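CellTiter-Glo luminescence gave cytotoxicity after 18 hours at 37 degrees C. The cells were HepG2 CAGA-GFP in 1% FBS DMEM, stimulated with 500 pg/mL TGF-beta after compound addition. %Activity was normalised to no-cell wells (complete cell-killing) and DMSO (no toxicity), and curves were fitted and classified.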
DT40 TDP1 no CPT – qHTS for Inhibitors of human tyrosyl-DNA phosphodiesterase 1 (TDP1): qHTS in cells in absence of CPT; DT40 Tdp1-/- hTDP1 cells, no CPT, ATP luminescence, 48 h; actives 15% (n = 420,000); Potency, µM (series often up to 46.2 µM), for the others: at the highest dose activity change, negative = growth inhibition, most hits filed as inhibitors; AID 686978, 2013; also: % is scaled to controls: 0 for no effect and ±100 for the full control effect; nearly all actives have a fitted effect of over 55% in size
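Compound effects on proliferation are scored in DT40 Tdp1-/-;hTDP1 cells in the absence of CPT. ATP levels (CellTiter-Glo luminescence) are recorded after a ≥48 hr, 37 °C incubation.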
S2 tox – viability counter-screen for ATXN expression inhibitors; Potency, µM (titrated, usually from 56.7 µM), actives largely listed as cytotoxic; actives 0.49% (n = 400,000); S2 cells (HEK-293 line with an ATXN2-luciferase reporter) viability, CellTiter-Fluor protease fluorescence, 24 h; AID 651635; also: nearly all actives have a fitted effect of over 40% in size
ATXN2 expr inh – inhibitors of ATXN2 expression | Potency, µM (series often up to 57 µM), for inactives: at the top dose activity change, negative = inhibition, actives largely listed as inhibitors | actives 0.72% (n = 360,000) | HEK-293 ATXN2-luciferase reporter, luminescence, 24 h | AID 1745845; also: % is scaled to controls: 0 for no effect and ±100 for the full control effect; nearly all actives have a fitted effect of over 55% in size
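ATXN2-luciferase reporter cells (luciferase flanked by upstream and downstream ATXN2 gene portions) were treated 24 h at 37 °C with compounds at up to 57 uM. SteadyGlo luminescence gave expression; GF-AFC fluorescence gave viability.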
DT40 TDP1 CPT – growth inhibition of DT40 Tdp1-/-;hTDP1 cells with camptothecin (screen for TDP1 inhibitors); chicken DT40 Tdp1-/-;hTDP1 cells + 20 nM CPT, ATP luminescence, 48 h; Potency, µM (top dose mostly 46.2 µM), for inactives: top-dose activity change, negative = growth inhibition, most hits filed as inhibitors; actives 12% (n = 420,000); also: % is scaled to controls: 0 for no effect and ±100 for the full control effect; nearly all actives have a fitted effect of over 55% in size
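Chicken DT40 Tdp1-/- cells stably complemented with human TDP1 were seeded at 400 cells/well in medium containing 20 nM camptothecin, exposed to pin-transferred compounds, and grown at 37 °C for at least 48 hr. Viability was read as ATP luminescence.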
TGFb SMAD3 inh – TGF-b pathway inhibition | Potency, µM (doses to about 46.1 µM), inactives show at the top dose activity, negative = inhibition, actives largely listed as inhibitors | HepG2 CAGA-GFP TGF-b/SMAD3 reporter, GFP fluorescence, 18 h; TGF-beta stimulated, 500 pg/mL final | actives 1.2% (n = 410,000); also: % is scaled to controls: 0 for no effect and ±100 for the full control effect; nearly all actives have a fitted effect of over 65% in size
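GFP signal (ex488/em500-530) from TGF-beta-stimulated HEPG2 CAGA-GFP cells, 500 pg/mL final, 18 h at 37 degrees C in DMEM plus 1% FBS, normalized to unstimulated and DMSO-stimulated controls.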
Active calls of the source: *. Calls follow the shape of the dose curve; as a rule, active = well fitted curve in the direction sought with a large enough effect; inconclusive = small, poorly fitted or top-dose-only effect, or another doubt; inactive = no such curve, though single readings can be large; an effect the other way counts as inactive or inconclusive. Potency is read from the fitted curve at half-maximal effect.

Screening CC1(C)CC(=O)C=C(c2ccc(CO)cc2)C1=O returned HepG2 viability -3%, DT40 TDP1 no CPT -15%, S2 tox inactive, ATXN2 expr inh 8%, DT40 TDP1 CPT 1% and TGFb SMAD3 inh -1%.
For CCOc1cc2c(cc1OCC)C(CC(=O)OC)N(C(=O)Nc1cc(OC)ccc1OC)CC2 (stereo not given) the results were HepG2 viability -16%, DT40 TDP1 no CPT 15µM*, DT40 TDP1 CPT 21µM* and TGFb SMAD3 inh inconclusive.
COc1ccc(S(=O)(=O)N2CCOCC2)cc1NC(=O)c1ccc2c(c1)OCO2 was read as HepG2 viability 0%, DT40 TDP1 no CPT -4%, S2 tox inactive, ATXN2 expr inh -16%, DT40 TDP1 CPT -27% and TGFb SMAD3 inh 1%.
`Cc1c(C(=O)N2CCC(C)(C(=O)NS(=O)(=O)C3CC3)C2)oc2ccccc12` (stereo not given) gave HepG2 viability 1%, DT40 TDP1 no CPT 0%, S2 tox inactive, ATXN2 expr inh -7%, DT40 TDP1 CPT inconclusive and TGFb SMAD3 inh -1%.
CCN1CCSc2ccc(C(=O)NCc3ccc(OC(C)C)cc3)cc21 was read as HepG2 viability -16%, DT40 TDP1 no CPT inconclusive, S2 tox inactive, ATXN2 expr inh -16%, DT40 TDP1 CPT inconclusive and TGFb SMAD3 inh -2%.
Screening O=C(NC1CCN(Cc2ccccc2)CC1)C1CCCN(c2nnc(-n3cccc3)s2)C1 (stereo not given) returned HepG2 viability -18%, DT40 TDP1 no CPT inconclusive, S2 tox inactive, ATXN2 expr inh -15%, DT40 TDP1 CPT inconclusive and TGFb SMAD3 inh -8%.
CCCN1CCN(CCCNC(=O)c2ccc3nc(N4CCCCC4)sc3c2)CC1 was read as HepG2 viability -11%, DT40 TDP1 no CPT -21%, S2 tox inactive, ATXN2 expr inh 32%, DT40 TDP1 CPT -2% and TGFb SMAD3 inh -6%.
O=C(NNC(=O)c1ccccc1O)c1ccc(Cl)cc1 was read as HepG2 viability -26%, DT40 TDP1 no CPT 16µM*, S2 tox inactive, ATXN2 expr inh -22%, DT40 TDP1 CPT 18µM* and TGFb SMAD3 inh -9%.
For Cc1noc(C)c1-c1nccc(-n2ccnc2)n1 the results were DT40 TDP1 no CPT -3% and DT40 TDP1 CPT 4%.
Screening COc1ccc(C)cc1COC(=O)c1[nH]c(C)c(C(C)=O)c1C returned HepG2 viability -17%, DT40 TDP1 no CPT 16µM*, S2 tox inconclusive, ATXN2 expr inh 2%, DT40 TDP1 CPT 21µM* and TGFb SMAD3 inh -6%.
`Nc1nc(=S)c2snnc2[nH]1` gave HepG2 viability -10%, DT40 TDP1 no CPT 16µM*, DT40 TDP1 CPT 11µM* and TGFb SMAD3 inh 2%.
`COc1ccc(CNCC(O)(c2ccc(F)cc2)c2ccc(F)cc2)cc1` gave HepG2 viability -42%, DT40 TDP1 no CPT 13µM*, S2 tox inactive, ATXN2 expr inh -34%, DT40 TDP1 CPT inconclusive and TGFb SMAD3 inh -17%.
Screening COc1ccc(Nc2n[nH]c(N)c2C(N)=O)cc1 returned HepG2 viability -10%, DT40 TDP1 no CPT -11%, S2 tox inactive, DT40 TDP1 CPT -11% and TGFb SMAD3 inh 21%.
`CC(=O)c1cccc(NC(=O)c2ccc(N(C)S(C)(=O)=O)cc2)c1` gave HepG2 viability -7%, DT40 TDP1 no CPT -26%, S2 tox inactive, ATXN2 expr inh 24%, DT40 TDP1 CPT -13% and TGFb SMAD3 inh 1%.
C=CCN1c2ccccc2Sc2cnccc21 was read as HepG2 viability -45%, DT40 TDP1 no CPT 18µM*, DT40 TDP1 CPT inconclusive and TGFb SMAD3 inh inconclusive.
`CC(=O)N1c2ccc(S(=O)(=O)N3CCC(C(=O)NCCc4ccc(Cl)cc4)CC3)cc2CC1C` (stereo not given) gave HepG2 viability -17%, DT40 TDP1 no CPT 10µM*, S2 tox inactive, ATXN2 expr inh -33%, DT40 TDP1 CPT 16µM* and TGFb SMAD3 inh inconclusive.
For Oc1ccc(-c2nccs2)cc1 the results were HepG2 viability 15%, DT40 TDP1 no CPT -21%, S2 tox inactive, ATXN2 expr inh 23%, DT40 TDP1 CPT -14% and TGFb SMAD3 inh -3%.
`COc1ccccc1N1CCN(c2ccc3cc(S(=O)(=O)N4CCCCC4)ccc3n2)CC1` gave HepG2 viability 2%, DT40 TDP1 no CPT 7.3µM*, S2 tox inconclusive, ATXN2 expr inh -27%, DT40 TDP1 CPT 13µM* and TGFb SMAD3 inh -12%.
For Cc1nnc(NC(=O)CCC(=O)N2CCN(CCOc3cccc4ccccc34)CC2)s1 the results were HepG2 viability -4%, DT40 TDP1 no CPT 23µM*, S2 tox inactive, ATXN2 expr inh 5%, DT40 TDP1 CPT inconclusive and TGFb SMAD3 inh 21%.
Screening COc1ccc(-c2nn(-c3ccccc3)cc2C(=O)n2nnc3ccccc32)cc1 returned HepG2 viability -23%, DT40 TDP1 no CPT -44%, S2 tox inactive, ATXN2 expr inh 6%, DT40 TDP1 CPT 21µM* and TGFb SMAD3 inh 4%.
`COC(=O)c1cc(S(N)(=O)=O)ccc1OC` gave S2 tox inactive and ATXN2 expr inh 7%.
`Cc1ccc(N2C(=O)CS(=O)(=O)C23C(=O)N(Cc2ccccc2F)c2ccccc23)cc1Cl` (stereo not given) gave HepG2 viability -8%, DT40 TDP1 no CPT inconclusive, S2 tox inactive, ATXN2 expr inh 5%, DT40 TDP1 CPT 15µM* and TGFb SMAD3 inh 0%.
`Cc1ccc(C)c(NC(=S)NC(NC(=O)Cc2ccccc2)C(Cl)(Cl)Cl)c1` (stereo not given) gave HepG2 viability -21%, DT40 TDP1 no CPT -22%, S2 tox inactive, ATXN2 expr inh -39%, DT40 TDP1 CPT -2% and TGFb SMAD3 inh -14%.
`O=S1(=O)CC(N2CCCCC2)CN1Cc1cn(Cc2ccc(C(F)(F)F)cc2)nn1` (stereo not given) gave DT40 TDP1 no CPT -22%, S2 tox inactive, ATXN2 expr inh -6% and DT40 TDP1 CPT -7%.

Compound activity: PubChem BioAssay, National Center for Advancing Translational Sciences (NCATS)
